Source: PubChem BioAssay AID1159580 (chemical genetic matrix, 2015)
The whole screen tested about 5,500 compounds, of which about 2,000 (36%) were called active. About 18% were inconclusive and are not listed. No stated cut-off is given here; in the data, active means normalized growth mostly below about 0.91 (no sharp cut-off); inconclusive means no clear call, values can overlap the other calls; inactive means mostly above about 0.92. The list shows a part of the results.

Assay: chemical genetic growth profiling, strain panel (AID 1159580);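 further: tested at 20 µM; growth read once vehicle control cultures reached saturation at 30 °C; 1 = growth at the plate median or of vehicle wells; lower values mean less growth of the strain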
Settings: growth OD

Measured: normalized growth

C/C1=C\CC(C)(C)/C=C/CC2(C)OC2CC1 (stereo unspecified)
inactive: S. cerevisiae deletion strains, locus YBR021W, strain FUR4, active compounds read low 1.02 | S. cerevisiae deletion strains, locus YBR229C, strain ROT2, active compounds read low 1.01 | S. cerevisiae deletion strains, locus YCL029C, strain bik1, active compounds read low 0.999 | S. cerevisiae deletion strains, locus YDL035C, strain GPR1, active compounds read low 0.998 | S. cerevisiae deletion strains, locus YDL074C, strain BRE1, active compounds read low 1.01 | S. cerevisiae deletion strains, locus YDL101C, strain DUN1, active compounds read low 1.03 | S. cerevisiae deletion strains, locus YDL185W, strain tfp1, active compounds read low 1.01 | S. cerevisiae deletion strains, locus YDL192W, strain arf1, active compounds read low 1.01 | S. cerevisiae deletion strains, locus YDR101C, strain arx1, active compounds read low 0.968 | S. cerevisiae deletion strains, locus YDR150W, strain NUM1, active compounds read low 1.01 | S. cerevisiae deletion strains, locus YDR162C, strain NBP2, active compounds read low 1 | S. cerevisiae deletion strains, locus YDR318W, strain mcm21, active compounds read low 0.997 | S. cerevisiae deletion strains, locus YDR388W, active compounds read low 1.01 | S. cerevisiae deletion strains, locus YDR502C, strain sam2, active compounds read low 1.03 | S. cerevisiae deletion strains, locus YEL061C, strain CIN8, active compounds read low 1.01 | S. cerevisiae deletion strains, locus YER110C, active compounds read low 1.02 | S. cerevisiae deletion strains, locus YER155C, strain BEM2, active compounds read low 1 | S. cerevisiae deletion strains, locus YER167W, strain BCK2, active compounds read low 1 | S. cerevisiae deletion strains, locus YGL078C, strain dbp3, active compounds read low 1.01 | S. cerevisiae deletion strains, locus YGL086W, strain mad1, active compounds read low 1.01 | S. cerevisiae deletion strains, locus YGL248W, strain PDE1, active compounds read low 1.04 | S. cerevisiae deletion strains, locus YGR135W, strain pre9, active compounds read low 1.05 | S. cerevisiae deletion strains, locus YGR252W, strain gcn5, active compounds read low 1.05 | S. cerevisiae deletion strains, locus YHR030C, strain SLT2, active compounds read low 1 | S. cerevisiae deletion strains, locus YHR079C, strain IRE1 (second series), active compounds read low 1.01 | S. cerevisiae deletion strains, locus YHR094C, strain hxt1, active compounds read low 1.02 | S. cerevisiae deletion strains, locus YHR129C, strain ARP1, active compounds read low 1.01 | S. cerevisiae deletion strains, locus YHR200W, strain rpn10, active compounds read low 1.01 | S. cerevisiae deletion strains, locus YIL066C, strain RNR3, active compounds read low 1.01 | S. cerevisiae deletion strains, locus YIL073C, strain SPO22, active compounds read low 1.04 | S. cerevisiae deletion strains, locus YIL125W, strain kgd1, active compounds read low 1.01 | S. cerevisiae deletion strains, locus YIR030C, strain dcg1, active compounds read low 0.999 | S. cerevisiae deletion strains, locus YJL095W, strain BCK1, active compounds read low 1.08 | S. cerevisiae deletion strains, locus YJL134W, strain LCB3, active compounds read low 1 | S. cerevisiae deletion strains, locus YJL168C, strain set2, active compounds read low 1.02 | S. cerevisiae deletion strains, locus YJL187C, strain SWE1 (second series), active compounds read low 1.03 | S. cerevisiae deletion strains, locus YJR043C, strain POL32, active compounds read low 0.99 | S. cerevisiae deletion strains, locus YJR075W, strain HOC1, active compounds read low 1.01 | S. cerevisiae deletion strains, locus YKL009W, strain mrt4, active compounds read low 1.01 | S. cerevisiae deletion strains, locus YKL068W, active compounds read low 1 | S. cerevisiae deletion strains, locus YKL085W, strain MDH1 (second series), active compounds read low 1.01 | S. cerevisiae deletion strains, locus YKL085W, strain MDH1, active compounds read low 1.01 | S. cerevisiae deletion strains, locus YKR001C, strain vps1, active compounds read low 0.998 | S. cerevisiae deletion strains, locus YLR039C, strain RIC1, active compounds read low 1.04 | S. cerevisiae deletion strains, locus YLR058C, strain SHM2, active compounds read low 1.01 | S. cerevisiae deletion strains, locus YLR102C, strain apc9, active compounds read low 1.01 | S. cerevisiae deletion strains, locus YLR262C, strain YPT6, active compounds read low 1.07 | S. cerevisiae deletion strains, locus YLR268W, strain sec22, active compounds read low 0.99 | S. cerevisiae deletion strains, locus YLR342W, strain FKS1 (second series), active compounds read low 1.02 | S. cerevisiae deletion strains, locus YLR371W, strain rom2, active compounds read low 0.984 | S. cerevisiae deletion strains, locus YLR418C, strain cdc73, active compounds read low 1.08 | S. cerevisiae deletion strains, locus YML016C, strain PPZ1, active compounds read low 1 | S. cerevisiae deletion strains, locus YML032C, strain rad52, active compounds read low 1 | S. cerevisiae deletion strains, locus YML124C, strain tub3, active compounds read low 1 | S. cerevisiae deletion strains, locus YMR078C, strain ctf18, active compounds read low 1.01 | S. cerevisiae deletion strains, locus YMR223W, strain ubp8, active compounds read low 1.01 | S. cerevisiae deletion strains, locus YMR263W, strain SAP30, active compounds read low 1.02 | S. cerevisiae deletion strains, locus YMR307W, strain GAS1, active compounds read low 0.978 | S. cerevisiae deletion strains, locus YNL067W, strain RPL9B, active compounds read low 1.02 | S. cerevisiae deletion strains, locus YNL153C, strain GIM3, active compounds read low 1.03 | S. cerevisiae deletion strains, locus YNL233W, strain BNI4, active compounds read low 1.03 | S. cerevisiae deletion strains, locus YNL250W, strain rad50, active compounds read low 1.01 | S. cerevisiae deletion strains, locus YNL271C, strain bni1, active compounds read low 1.01 | S. cerevisiae deletion strains, locus YNL298W, strain CLA4, active compounds read low 0.995 | S. cerevisiae deletion strains, locus YNL307C, strain MCK1, active compounds read low 1.03 | S. cerevisiae deletion strains, locus YNR052C, strain pop2, active compounds read low 1.01 | S. cerevisiae deletion strains, locus YOL006C, strain TOP1, active compounds read low 1 | S. cerevisiae deletion strains, locus YOL012C, strain htz1 1.6 | S. cerevisiae deletion strains, locus YOL147C, strain pex11, active compounds read low 1.01 | S. cerevisiae deletion strains, locus YOR061W, strain CKA2, active compounds read low 0.994 | S. cerevisiae deletion strains, locus YOR069W, strain VPS5, active compounds read low 1.01 | S. cerevisiae deletion strains, locus YOR136W, strain idh2, active compounds read low 1 | S. cerevisiae deletion strains, locus YOR144C, strain elg1, active compounds read low 1 | S. cerevisiae deletion strains, locus YOR184W, strain ser1, active compounds read low 0.986 | S. cerevisiae deletion strains, locus YOR316C, strain cot1, active compounds read low 1 | S. cerevisiae deletion strains, locus YPR119W, strain clb2, active compounds read low 1.02 | S. cerevisiae deletion strains, locus YPR141C, strain kar3, active compounds read low 1.01 | S. cerevisiae deletion strains, locus YPR163C, strain tif3, active compounds read low 1.02 | S. cerevisiae deletion strains, locus YPR167C, strain met16, active compounds read low 1.02 | S. cerevisiae deletion strains, strain wtn01, active compounds read low 0.974 | S. cerevisiae strains, strain wild type, active compounds read low 1.01
